Data on 19 compounds can be found in PubChem BioAssay (NCATS).

Records with an inconclusive call do not appear. Some of the results follow. Activity calls are given as the source filed them. Unless noted, the call rests on the fitted dose curve; in most records, active means well fitted curve in the direction sought with a large enough effect; inconclusive means small, poorly fitted or top-dose-only effect, or another doubt; inactive means no such curve, though single readings can be large; an effect the other way counts as inactive or inconclusive.

Experiment [1] in a line: qHTS for Inhibitors of Ubiquitin-specific Protease USP2a Using CHOP2 as the Reporter: K633 Counterscreen (AID 652168). Further: % of control where 0% means no effect. The essentials:
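Detection-system control: fluorescence of K48-linked DiUb-4IQF substrate (100 nM as added) tracked over time, Ex 525/Em 598, with pinned compounds and no enzyme, in pH 8 Tris buffer containing beta-mercaptoethanol and 0.05% Chaps.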
Background: In qHTS, concentration-response curves come from the screen itself.

Experiment [2] can be described thus: qHTS for Inhibitors of Ubiquitin-specific Protease USP2a Using CHOP2 as the Reporter: Cytotox Assay (AID 652170).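 Further: HCT116 human colon cancer cells at 600 per well; plate controls were DMSO-treated cells for no effect and wells without cells for full effect; nearly all actives have a fitted effect of over 70% in size.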 In short, it runs like this: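 Cytotoxicity read as ATP luminescence (CellTiter-Glo) after 72 hr compound treatment at 37 deg C. Cells: HCT116, 600/well in DMEM plus 10% FBS. Normalization between DMSO-treated cells and cell-free wells.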
The target in experiment [3] is Ubiquitin carboxyl-terminal hydrolase 2 (Homo sapiens) (UniProt O75604). In words: qHTS for Inhibitors of Ubiquitin-specific Protease USP2a Using CHOP2 as the Reporter: K484 Substrate (AID 652173).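 Further: cleavage of internally quenched K48 di-ubiquitin substrate measured as rising fluorescence over time; potency means the concentration at half of the fitted maximal effect; nearly all actives have a fitted effect of over 70% in size.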 In short, it runs like this: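 Kinetic fluorescence (Ex 525/Em 598) tracked cleavage of an internally quenched K48 di-ubiquitin substrate, added as a 100 nM solution. The enzyme was added as a 5 nM USP2 solution before compound pinning, with no-enzyme controls. Buffer: Tris pH 8, beta-mercaptoethanol, CHAPS.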

Experiment [4] addresses Calcium and integrin-binding protein 1 (Homo sapiens) (UniProt Q99828). In words: Primary qHTS for Identification of Calcium Integrin Binding Protein 1 (CIB1) Competitor (AID 1508620).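 Further: GST tagged CIB1 binding a fluorescein labelled alphaIIb integrin peptide tracer; top concentration of the series differs between compounds; on the % scale 0 is the no-effect control and ±100 the full control effect.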 In short, it runs like this: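 Fluorescence polarization competition: CIB1-GST (1 uM final) preincubated with compound 15 min at room temperature, then FITC-labeled alphaIIb peptide (100 nM final) added for another 15 min. Polarization read at Ex 480/Em 540.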

Experiment [5] has as its target Cytochrome P450 3A4 (Homo sapiens) (UniProt P08684). The experiment in a line: qHTS Assay for Inhibitors and Substrates of Cytochrome P450 3A4 (AID 884). Further: on the % scale 0 is the no-effect control and ±100 the full control effect; nearly all actives have a fitted effect of over 50% in size. The essentials:
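Luminescent readout of luciferin produced by CYP3A4 (20 nM) dealkylation of Luciferin-PPXE, 25 uM (its KM). NADPH-driven reaction ran 60 min at RT after 10 min compound preincubation; data scaled to 57 uM ketoconazole as 100% inhibition.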

A short description of experiment [6]: Counterscreen qHTS for small molecule stabilizers of the endoplasmic reticulum resident proteome: GLuc-NoTag assay (AID 1508627). Further: potency means the concentration at half of the fitted maximal effect. In short, it runs like this: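 Secreted GLuc lacking the SERCaMP modification is measured in SH-SY5Y cells exposed to compound for 19 h and then to thapsigargin (100 nM, 4 h) to deplete ER calcium; hits retested at 11 concentrations, up to 76.6 uM.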

Experiment [7] can be described thus: Confirmatory qHTS for small molecule stabilizers of the endoplasmic reticulum resident proteome: Secreted ER Calcium Modulated Protein (SERCaMP) assay (AID 1508628).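 Further: SH-SY5Y cells given compound 16 h then thapsigargin 100 nM for 4 h; on the % scale 0 is the no-effect control and ±100 the full control effect; nearly all actives have a fitted effect of over 40% in size.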 In short, it runs like this: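 GLuc-SERCaMP-expressing SH-SY5Y cells, pretreated 16 h with compound, are challenged with thapsigargin to empty ER calcium stores; after 4 h, coelenterazine is added directly to the medium and luminescence is imaged.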

A short description of experiment [8]: qHTS profiling for inhibitors of Plasmodium falciparum (3D7) proliferation (AID 743322).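 Further: infected erythrocytes exposed to compound for 72 h before lysis; 100% = DMSO vehicle wells and 0% = 0.29 µM artemisinin.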 The note with it: P. falciparum 3D7 proliferation; at 28.7 µM (top of the series). The essentials: (§1)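 Parasite DNA was quantified by SYBR Green I fluorescence (ex 485, em 535 nm) after overnight lysis in saponin/Triton buffer at room temperature. Cultures at 0.3% parasitemia and 2.5% hematocrit were first exposed to compound for 72 h at 37 C; signals were normalised to artemisinin (0.29 uM) and vehicle wells.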

The nature of experiment [9]: qHTS profiling for inhibitors of Plasmodium falciparum (HB3) proliferation (AID 743324).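 Further: 100% = DMSO vehicle wells and 0% = artemisinin-treated control wells.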 The note with it: Plasmodium falciparum HB3 blood-stage proliferation; at 28.7 µM (top of the series). The essentials:
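SYBR Green fluorescence (485 ex/535 em) of lysed cultures, incubated overnight at room temperature in the dark, quantifies parasite DNA. Infected erythrocytes at 0.3% parasitemia and 2.5% hematocrit were exposed 72 h; values normalized to DMSO and 0.29 uM artemisinin controls.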

The nature of experiment [10]: qHTS profiling of the MIPE4 collection as inhibitors of Plasmodium falciparum (3D7) proliferation (AID 743344; call rule not given here;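 further: scaled between DMSO vehicle wells and 0.29 µM artemisinin as full inhibition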). The note with it: P. falciparum 3D7 in erythrocytes, SYBR Green DNA fluorescence, 72 h; at 28.5 µM (top of the series). The essentials:
as §1

A short description of experiment [11]: qHTS profiling of the MIPE4 collection as inhibitors of Plasmodium falciparum (DD2) proliferation (AID 743345; call rule not given here). The note with it: P. falciparum Dd2 in erythrocytes, SYBR Green DNA, 72 h; at 28.5 µM (top of the series). The essentials: as §1
A short description of experiment [12]: qHTS profiling of the MIPE4 collection as inhibitors of Plasmodium falciparum (DD2) proliferation (Rep 2) (AID 743346; call rule not given here). The note with it: P. falciparum Dd2 in erythrocytes, SYBR Green DNA, 72 h; at 28.5 µM (top of the series). In short, it runs like this:
as §1

Experiment [13] can be described thus: qHTS profiling of the MIPE4 collection as inhibitors of Plasmodium falciparum (HB3) proliferation (AID 743347; call rule not given here;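 further: plate controls were DMSO vehicle wells for no effect and artemisinin wells for full effect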). To be noted: P. falciparum HB3 in erythrocytes, SYBR Green DNA, 72 h; at 28.5 µM (top of the series). The essentials: as §1
Experiment [14] deals with DNA polymerase kappa (Homo sapiens) (UniProt Q9UBT6). The experiment in a line: qHTS for Inhibitors of Polymerase Kappa: Confirmatory Assay for Cherry-picked Compounds (AID 720501). Further: potency means the concentration at half of the fitted maximal effect. The note with it: purified Pol-kappa, fluorescent strand-displacement substrate. In short, it runs like this:
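Human Pol-kappa, dispensed at 10 nM, was preincubated with compounds for 15 min at room temperature. Reactions were started with primer/template substrate (50 nM final) carrying a TAMRA reporter strand and BHQ-2-quenched template, and fluorescence (ex 525/em 598 nm) was read at 0 and 10 min.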

Experiment [15] has as its target Flap endonuclease 1 (Homo sapiens) (UniProt P39748). The experiment in a line: qHTS Assay for the Inhibitors of FEN1: Confirmatory Assay for Cherry-picked Compounds (AID 720498). Further: potency means the concentration at half of the fitted maximal effect; nearly all actives have a fitted effect of over 60% in size. To be noted: FEN1 flap cleavage, TAMRA/BHQ2 fluorogenic DNA substrate. In short, it runs like this:
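Human FEN1 (10 nM reagent) was preincubated with compounds for 15 min at room temperature, then 50 nM final double-flap DNA substrate (5'-TAMRA flap, BHQ-2 quencher strand) was added. Fluorescence (ex 525/em 598 nm) was read at 0 and 15 min.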

Calcium and integrin-binding protein 1 (Homo sapiens), sequence (Q99828 whole entry, looked up): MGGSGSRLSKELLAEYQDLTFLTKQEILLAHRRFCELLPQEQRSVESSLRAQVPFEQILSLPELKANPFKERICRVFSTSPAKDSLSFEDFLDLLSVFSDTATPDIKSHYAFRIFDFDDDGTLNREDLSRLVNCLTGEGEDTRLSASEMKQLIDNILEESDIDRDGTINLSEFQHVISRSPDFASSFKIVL
Ubiquitin carboxyl-terminal hydrolase 2 (Homo sapiens), sequence (O75604 whole entry, looked up): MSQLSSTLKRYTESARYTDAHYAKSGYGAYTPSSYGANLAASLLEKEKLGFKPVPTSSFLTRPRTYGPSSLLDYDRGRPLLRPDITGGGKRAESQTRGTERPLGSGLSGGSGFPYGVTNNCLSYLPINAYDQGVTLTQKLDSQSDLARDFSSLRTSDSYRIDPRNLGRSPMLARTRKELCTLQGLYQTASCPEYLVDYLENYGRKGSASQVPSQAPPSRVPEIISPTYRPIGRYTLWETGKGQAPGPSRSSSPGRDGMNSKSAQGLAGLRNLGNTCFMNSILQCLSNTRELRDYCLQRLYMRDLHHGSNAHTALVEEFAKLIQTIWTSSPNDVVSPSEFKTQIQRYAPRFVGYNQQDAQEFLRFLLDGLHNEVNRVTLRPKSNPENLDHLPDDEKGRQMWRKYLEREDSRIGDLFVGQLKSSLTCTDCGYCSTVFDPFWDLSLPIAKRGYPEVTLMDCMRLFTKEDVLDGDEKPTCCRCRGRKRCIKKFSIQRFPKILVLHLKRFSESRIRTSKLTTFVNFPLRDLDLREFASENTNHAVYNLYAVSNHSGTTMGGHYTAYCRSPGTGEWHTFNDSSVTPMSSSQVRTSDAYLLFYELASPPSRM
DNA polymerase kappa (Homo sapiens), sequence (Q9UBT6 whole entry, looked up): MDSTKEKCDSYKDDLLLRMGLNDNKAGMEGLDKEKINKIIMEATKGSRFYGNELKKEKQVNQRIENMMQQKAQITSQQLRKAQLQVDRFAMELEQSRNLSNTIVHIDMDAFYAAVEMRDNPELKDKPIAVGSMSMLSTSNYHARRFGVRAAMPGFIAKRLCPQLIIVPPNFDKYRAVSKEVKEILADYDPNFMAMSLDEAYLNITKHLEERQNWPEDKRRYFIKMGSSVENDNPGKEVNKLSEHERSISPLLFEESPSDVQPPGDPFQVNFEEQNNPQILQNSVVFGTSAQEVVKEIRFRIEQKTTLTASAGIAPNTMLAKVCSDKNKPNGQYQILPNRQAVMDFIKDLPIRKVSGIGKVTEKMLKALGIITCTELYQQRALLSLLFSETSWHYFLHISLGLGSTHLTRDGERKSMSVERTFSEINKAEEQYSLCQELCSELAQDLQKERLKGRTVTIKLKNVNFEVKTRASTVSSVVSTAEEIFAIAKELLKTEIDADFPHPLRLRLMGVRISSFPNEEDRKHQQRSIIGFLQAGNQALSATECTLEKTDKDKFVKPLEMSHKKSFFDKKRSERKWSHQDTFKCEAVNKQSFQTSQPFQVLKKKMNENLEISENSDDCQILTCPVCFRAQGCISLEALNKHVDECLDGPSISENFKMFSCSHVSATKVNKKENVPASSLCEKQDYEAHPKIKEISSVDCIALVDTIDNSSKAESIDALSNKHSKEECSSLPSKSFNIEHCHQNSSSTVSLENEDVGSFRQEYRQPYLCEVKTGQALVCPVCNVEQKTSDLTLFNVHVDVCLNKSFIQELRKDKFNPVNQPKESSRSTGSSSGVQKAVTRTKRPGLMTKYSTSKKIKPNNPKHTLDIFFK
Flap endonuclease 1 (Homo sapiens), sequence (P39748 whole entry, looked up): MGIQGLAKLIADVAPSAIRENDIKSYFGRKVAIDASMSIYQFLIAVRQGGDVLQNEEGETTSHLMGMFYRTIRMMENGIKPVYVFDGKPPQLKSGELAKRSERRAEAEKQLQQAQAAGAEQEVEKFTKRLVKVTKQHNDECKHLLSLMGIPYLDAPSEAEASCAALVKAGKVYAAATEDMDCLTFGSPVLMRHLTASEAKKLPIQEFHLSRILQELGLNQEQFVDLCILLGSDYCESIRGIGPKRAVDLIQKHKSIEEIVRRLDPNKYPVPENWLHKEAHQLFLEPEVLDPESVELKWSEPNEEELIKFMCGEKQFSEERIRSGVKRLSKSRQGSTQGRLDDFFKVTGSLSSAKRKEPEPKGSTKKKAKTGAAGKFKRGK
Cytochrome P450 3A4 (Homo sapiens), sequence (P08684 whole entry, looked up): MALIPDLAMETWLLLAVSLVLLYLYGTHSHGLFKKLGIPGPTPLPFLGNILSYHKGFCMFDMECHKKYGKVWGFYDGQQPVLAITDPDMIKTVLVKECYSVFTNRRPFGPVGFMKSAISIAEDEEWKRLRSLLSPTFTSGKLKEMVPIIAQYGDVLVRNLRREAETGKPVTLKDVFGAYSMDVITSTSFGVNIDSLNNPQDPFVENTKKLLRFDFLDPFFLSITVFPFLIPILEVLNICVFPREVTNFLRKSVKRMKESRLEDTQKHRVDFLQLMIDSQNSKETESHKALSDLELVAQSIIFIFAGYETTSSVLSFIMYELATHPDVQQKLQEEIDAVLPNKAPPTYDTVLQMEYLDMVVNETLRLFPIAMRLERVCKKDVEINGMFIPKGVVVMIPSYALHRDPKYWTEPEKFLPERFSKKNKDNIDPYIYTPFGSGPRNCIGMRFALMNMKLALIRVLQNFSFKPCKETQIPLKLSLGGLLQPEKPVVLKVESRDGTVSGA

On to `O=C(Nc1ccc(S(=O)(=O)Nc2nccs2)cc1)c1ccnc(-c2ccccc2)c1`, for which the outcome in [1] was inactive. In addition, the Potency entry in [2] and in [4] was “inactive” in each case. Also, in experiment [3], the Potency is 13.7 µM (active).

On to `Cc1nc(NC2CCCCC2)c2nc(-c3ccccc3)n(CC3CCN(C)CC3)c2n1`, for which the Potency result in experiment [5] and in [4] was “inactive” in each case.

Regarding `O=C(Nc1nc(-c2ccccc2)cs1)c1ccccc1Cl`, the Potency in [3] is 13.7 µM (active). Besides, the Potency entry in experiment [4] is “inactive”.

`COc1cc(OC)cc(C(=O)N2CCN(Cc3ccccc3C(F)(F)F)CC2)c1`: the Potency entry in experiment [6] and in experiment [7] was “inactive” each time.

In the case of `CC(C)(C)OC(=O)N[C@@H](Cc1ccc(O[S+](=O)([O-])c2cccnc2)cc1)C(=O)N1CCN(c2ccccc2)CC1`, in experiment [8], the remaining parasite growth % (stronger effect = lower value) is -0.793%. For the same compound, the remaining proliferation (% of control), lower = more inhibition in experiment [9] is -0.169%. Further, the Potency entry in [4] was “inactive”.

Take `N[C@@H](Cc1ccc(OS(=O)(=O)c2cccnc2)cc1)C(=O)N1CCN(c2ccccc2)CC1`: the remaining parasite growth % (stronger effect = lower value) in experiment [8] is 41.2%. Besides, the remaining proliferation (% of control), lower = more inhibition in [9] amounted to 27.8%. In [4], the Potency entry is “inactive”.

Regarding `CC(C)(C)OC(=O)N[C@@H](Cc1ccc(OS(=O)(=O)c2cccc3cnccc23)cc1)C(=O)N1CCCN(C(=O)OC(C)(C)C)CC1`, the parasite growth, % of DMSO control in experiment [10] came out at 5.32%. For the same compound, the parasite growth remaining, % of DMSO control (lower = more inhibition) in experiment [11] is 7.99%. Further, in experiment [12], the parasite growth, % of control (lower = inhibition) came out at 34.3%. In [13], the growth, % of control stood at 7.55%. The Potency result in experiment [4] was “inactive”.

`COc1ccc(C2=Nn3c(nnc3-c3ccccc3OC)SC2)cc1OC1CCCC1`: the Potency in experiment [14] is 4.23 µM (active). Moreover, the Potency result in experiment [4] is “inactive”.

In turn, `O=C(Nc1ccc(-c2ccccc2)cc1)[C@H](Cc1ccc(O[S+](=O)([O-])c2cccc3cnccc23)cc1)N[S+](=O)([O-])c1cccc2cnccc12` registered a parasite growth, % of DMSO control in experiment [10] of 5.02%. This compound displayed a parasite growth remaining, % of DMSO control (lower = more inhibition) in experiment [11] of 10.4%. For the same compound, the parasite growth, % of control (lower = inhibition) in experiment [12] came out at 17.5%. In experiment [13], this compound showed a growth, % of control of 6.38%. Further, the Potency result in experiment [4] is “inactive”.

For the compound `O=C([C@H](Cc1ccc(O[S+](=O)([O-])c2cccc3cccnc23)cc1)N[S+](=O)([O-])c1cccnc1)N1CCN(c2ccccc2)CC1`, the remaining parasite growth % (stronger effect = lower value) in [8] is -0.283%. For the same compound, the remaining proliferation (% of control), lower = more inhibition in [9] was -0.167%. In addition, the Potency result in [4] is “inactive”.

As to `COc1ccc(-c2ccc3ncnc(NCc4cccs4)c3c2)cc1OC`, in experiment [15], the Potency was 37.9 µM (active). The Potency entry in experiment [4] was “inactive”.

In turn, `CC(C)(C)OC(=O)N[C@@H](Cc1ccc(O[S+](=O)([O-])c2cccc3cnccc23)cc1)C(=O)N1CCN(Cc2ccccc2)CC1` showed a parasite growth, % of DMSO control in experiment [10] of 5.32%. In [11], this compound came in with a parasite growth remaining, % of DMSO control (lower = more inhibition) of 7.86%. In addition, in [12], the parasite growth, % of control (lower = inhibition) was 22.5%. In [13], the growth, % of control is 10.3%. Also, the Potency result in [4] is “inactive”.

On to `COc1c2c(c(C(=O)/C=C/C(C)=C/c3ccccc3)c3c1OCO3)CCN(C)C2`, for which the Potency entry in experiment [6] is “inactive”.

Take `COc1cc(NS(=O)(=O)c2ccc(C)cc2)ccc1C(=O)Nc1nc(-c2ccccc2)cs1`: the Potency in experiment [3] is 2.73 µM (active). Moreover, the Potency result in [4] was “inactive”.

Regarding `O=C(c1ccccc1)N1CCN(Cc2cccc(Oc3ccccc3)c2)CC1`, the Potency result in experiment [6] is “inactive”.

Consider `Cc1ccc(S(=O)(=O)Nc2cccc(C(=O)Nc3nc(-c4ccccc4)cs3)c2)cc1`, for which the Potency in [3] is 3.43 µM (active). Further, the Potency result in [4] is “inactive”.

Turning to `COc1cc2c(cc1OC)[C@H](C)N(CC1C(=O)O[C@@H]3C[C@@]4(C)CCC[C@H](C)[C@@]45OC5[C@H]13)CC2` (stereo not given in full), the Potency in experiment [6] is 35.5 µM (active).

Take `O=C([C@@H](Cc1ccc(O[S+](=O)([O-])c2cccnc2)cc1)N[S+](=O)([O-])c1cccc2cccnc12)N1CCN(c2ccccc2)CC1`: in experiment [8], the remaining parasite growth % (stronger effect = lower value) was -1.01%. Further, the remaining proliferation (% of control), lower = more inhibition in [9] was 0.336%. For the same compound, the Potency result in [4] is “inactive”.

For the compound `Cc1ccc(S(=O)(=O)Nc2ccccc2CNc2nc(-c3ccccc3)cs2)cc1`, the Potency in experiment [3] is 6.11 µM (active). For the same compound, the Potency entry in experiment [4] is “inactive”.
